Insulin prom up: MIN6 insulin promoter up-regulation | MIN6 insulin promoter-GFP reporter, high-content imaging; stronger effect = higher value | z-score at 5 µM | 190,000 tested, 0.3% active | AID 1625;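 active means z-score above 3 at 5 µM with at least 500 cells counted in the well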
WT yeast gro inh: growth inhibition of WT yeast, mitochondrial fusion screen; mitochondrial fusion phenotypic screen, WT strain; inhibition, % at 10 µM; 190,000 tested, 2.1% active; AID 1362; in the data active means inhibition above about 58%; tested in S. cerevisiae
Insulin prom inh: TRM-6 insulin promoter activity inhibition; TRM-6 cells (human fetal islet line), insulin promoter-eGFP reporter, imaging; reporter expression induced with tamoxifen; inhibition, % at 2 µM; 130,000 tested, 0.9% active;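 active means inhibition above the mean plus 3 SD, with well images judged a real hit on visual review, cut at about 60% in these data, passing the limit was not always enough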
KCC2 mod: KCC2 (human) Cl- transport modulation. KCC2 cells, thallium flux FluoZin-2 fluorescence. AID 1456. B-score of Tl+ flux slope (higher = more flux/activation; lower = inhibition) at 10 µM. Q9H2X9. 190,000 tested, 2.2% active;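 active means thallium flux slope and its plate-corrected score both differing from the plate sample mean at a set confidence after two filtering rounds, in either direction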;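 further: slope of fluorescence scaled to starting intensity during 10 to 20 s after thallium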
ROMK primary: modulates human ROMK potassium channel activity. P48048. Tet-inducible ROMK, thallium flux fluorescence; actives lie on both sides. B-score at 10 µM. 130,000 tested, 2% active;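 active means signal ratio slope over the read window, or its plate-corrected B-score, at least 3 SD from the plate mean, either direction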;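 further: B-score of the F/F0 ratio slope over 7 to 12 s after thallium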
Target sequence (P48048 whole entry, looked up): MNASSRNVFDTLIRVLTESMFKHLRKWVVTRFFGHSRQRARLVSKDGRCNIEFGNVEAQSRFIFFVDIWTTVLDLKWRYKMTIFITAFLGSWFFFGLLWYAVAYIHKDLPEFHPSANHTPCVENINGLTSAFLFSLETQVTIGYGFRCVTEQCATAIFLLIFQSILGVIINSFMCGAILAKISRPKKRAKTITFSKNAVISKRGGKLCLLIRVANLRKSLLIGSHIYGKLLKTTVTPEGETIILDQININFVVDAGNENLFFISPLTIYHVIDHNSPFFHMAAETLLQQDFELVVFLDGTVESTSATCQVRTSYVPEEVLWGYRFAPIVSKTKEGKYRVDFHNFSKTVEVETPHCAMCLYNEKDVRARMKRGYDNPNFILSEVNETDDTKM
Lmaj promast: inhibitors of Leishmania major promastigote growth; inhibition, % at 10 µM; AID 1063; 200,000 tested, 9% active; Leishmania major promastigotes, resazurin fluorescence viability; in the data active means inhibition above about 50%;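 further: promastigotes grown with compound for 44 hours at 28 °C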
A number is an active result. Most compounds without a hit are left out; they make up all but 12% or so of the library.

COC(=O)C1=C(C)N(C)C(=S)N(C)C1c1cccc(Br)c1 (stereo not drawn) was read as Insulin prom up inactive, WT yeast gro inh inactive, Insulin prom inh inactive, KCC2 mod inactive and Lmaj promast inactive.
For CN1CCN(S(=O)(=O)c2ccc(N3CCc4ccccc4C3)nc2)CC1 the results were Insulin prom up inactive, WT yeast gro inh inactive, KCC2 mod inactive, ROMK primary inactive and Lmaj promast 94.
`O=C(N/N=C/C=C/c1ccccc1)c1ccc(Br)cc1` gave Insulin prom up inactive, WT yeast gro inh inactive, Insulin prom inh inactive, KCC2 mod inactive, ROMK primary inactive and Lmaj promast inactive.
CCOc1ccc2c(c1)C(C)=CC(C)(C)N2C(=O)Nc1ccccc1 was read as WT yeast gro inh inactive, Insulin prom inh inactive, KCC2 mod inactive, ROMK primary inactive and Lmaj promast 50.
For Cc1cc([N+](=O)[O-])cc(C)c1OCC(=O)N/N=C/c1ccc(OC(=O)c2ccccc2Br)cc1 the results were Insulin prom up inactive, WT yeast gro inh inactive, Insulin prom inh inactive, KCC2 mod inactive, ROMK primary inactive and Lmaj promast 84.7.
Screening Cc1nc(N2CCOCC2)nc(OCCN(C)C)c1[N+](=O)[O-] returned Insulin prom up inactive, WT yeast gro inh inactive, Insulin prom inh inactive, KCC2 mod inactive, ROMK primary inactive and Lmaj promast inactive.
Screening Cc1ccc(-c2csc3ncnc(Nc4ccc(N5CCOCC5)cc4)c23)cc1 returned Insulin prom up inactive, WT yeast gro inh 64, Insulin prom inh inactive, KCC2 mod inactive and Lmaj promast inactive.
`CN(C)c1ccc(/C=C2/SC(=O)N(CCN=C3NS(=O)(=O)c4ccccc43)C2=O)cc1` gave Insulin prom up inactive, WT yeast gro inh inactive, KCC2 mod inactive and Lmaj promast inactive.
Screening O=C(CN1CCN(C2CCCCC2)CC1)Nc1ccccc1-c1ccccc1 returned Insulin prom up inactive, WT yeast gro inh inactive and Lmaj promast 58.7.
Screening CS(=O)(=O)N1CCCC(C(=O)NCCc2ccccc2)C1 (stereo not drawn) returned Insulin prom up inactive, WT yeast gro inh inactive, Insulin prom inh inactive, KCC2 mod inactive, ROMK primary inactive and Lmaj promast inactive.
For Cc1cc(C)cc(-n2c3nc4ccccc4nc3c3c(=O)n(Cc4ccco4)cnc32)c1 the results were Insulin prom up inactive, WT yeast gro inh inactive, Insulin prom inh inactive, KCC2 mod inactive, ROMK primary inactive and Lmaj promast inactive.
For COC(=O)c1c(NC(C)=O)sc2c1CCCCC2 the results were Insulin prom up inactive, WT yeast gro inh inactive, Insulin prom inh inactive, KCC2 mod inactive, ROMK primary inactive and Lmaj promast inactive.
CC(C)COc1ccc(Cc2cnc(N)nc2N)cc1 was read as Insulin prom up inactive, WT yeast gro inh inactive, Insulin prom inh inactive, KCC2 mod inactive, ROMK primary inactive and Lmaj promast 71.8.
`COc1ccc(CCNC(=O)COc2ccc(S(=O)(=O)NC(C)C)cc2)cc1OC` gave Insulin prom up inactive, WT yeast gro inh inactive, KCC2 mod inactive, ROMK primary inactive and Lmaj promast inactive.
Screening Cc1c(Cl)cccc1NC(CC(=O)c1ccccc1)C(=O)O (stereo not drawn) returned Insulin prom up inactive, WT yeast gro inh inactive, Insulin prom inh inactive, KCC2 mod inactive, ROMK primary inactive and Lmaj promast 67.5.
CC(Cl)C(=O)c1ccc2c(c1)CCN2C(=O)C1CC1 (stereo not drawn) was read as Insulin prom up inactive, WT yeast gro inh inactive, Insulin prom inh inactive, KCC2 mod inactive and Lmaj promast 96.
Cc1nc2c(=O)n(-c3cccc(C(F)(F)F)c3)nc(C)c2s1 was read as KCC2 mod inactive.
O=S1(=O)CC=C(CSC(=S)NC2CCS(=O)(=O)C2)C1 (stereo not drawn) was read as Insulin prom up inactive, WT yeast gro inh inactive, KCC2 mod inactive, ROMK primary inactive and Lmaj promast 76.
Screening COC(=O)c1nc(N)sc1-c1ccc(Cl)c(Cl)c1 returned Insulin prom up inactive.
`COC(=O)c1ccc2c(c1)C(C)(C)C(/C=C/c1ccccc1O)=[N+]2C` gave Insulin prom up inconclusive, WT yeast gro inh inactive, Insulin prom inh inactive, KCC2 mod inactive and Lmaj promast 101.

Source: PubChem (several laboratories)
